In PubChem BioAssay AID1851 (National Center for Advancing Translational Sciences (NCATS), 2009):
About 5,800 (36%) of roughly 16,000 compounds were called active. Another 23% or so got no clear call; they are omitted. The call rests on the fitted dose curve; in most records, active means well fitted curve in the direction sought with a large enough effect; inconclusive means small, poorly fitted or top-dose-only effect, or effect the other way; inactive means no such curve, though single readings can be large or run the other way. The list shows a part of the results.

These compounds were tested against Cytochrome P450 2C19 (Homo sapiens) (UniProt P33261) (assay: Cytochrome panel assay with activity outcomes). Conditions: recombinant CYP, pro-luciferin dealkylation, luminescence, p450-cyp2c19; series mostly up to 57.1 µM; activity, negative = inhibition: at the top concentration.
Cytochrome P450 2C19 (Homo sapiens), sequence (P33261 whole entry, looked up): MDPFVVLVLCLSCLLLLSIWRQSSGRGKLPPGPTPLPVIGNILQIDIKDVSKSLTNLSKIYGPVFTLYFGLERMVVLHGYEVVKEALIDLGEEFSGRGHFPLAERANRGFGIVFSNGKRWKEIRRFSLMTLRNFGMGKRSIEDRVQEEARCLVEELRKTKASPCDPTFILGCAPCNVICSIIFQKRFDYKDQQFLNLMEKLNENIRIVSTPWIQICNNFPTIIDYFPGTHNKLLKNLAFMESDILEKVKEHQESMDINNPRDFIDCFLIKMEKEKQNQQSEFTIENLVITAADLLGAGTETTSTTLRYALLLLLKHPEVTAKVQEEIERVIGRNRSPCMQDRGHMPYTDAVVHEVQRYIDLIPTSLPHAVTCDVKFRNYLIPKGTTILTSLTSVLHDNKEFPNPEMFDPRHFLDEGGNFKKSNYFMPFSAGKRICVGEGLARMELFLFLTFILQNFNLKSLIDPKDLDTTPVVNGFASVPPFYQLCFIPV
On the % scale 0 is the no-effect control and ±100 the full control effect.

Structure (SMILES) | activity, negative = inhibition | AC50
O=C1OCCC1Sc1nnc(-c2ccc(O)cc2)o1 (centres undefined) | – | 10 µM (active)
COc1ccc(NC(=O)CCNS(=O)(=O)c2ccc3c(c2)CCC(=O)N3)cc1 | -14.5% (inactive) | –
CCN[C@@H]1C[C@H](C)S(=O)(=O)c2sc(S(N)(=O)=O)cc21 | -20.6% [at 25.6 µM] (inactive) | –
CCC(=O)N[C@@H]1Cc2ccccc2[C@@H](c2ccccc2)C1 | – | 7.94 µM (active)
O=C(c1c(O)c2ccc(Cl)cc2[nH]c1=O)C1CC1 | 9.43% (inactive) | –
COc1ccc2[nH]cc(CCNc3ccnc(-c4ccccc4C)n3)c2c1 | – | 2.51 µM (active)
C[C@@]12C(=O)OC(=O)[C@]1(C)[C@H]1CC[C@@H]2O1 | 20.3% [at 25.6 µM] (inactive) | –
COc1cccc(CNC(=O)C2CCN(S(=O)(=O)N3CCCCC3)CC2)c1 | -23.7% (inactive) | –
COc1ccc(-c2nc3cnc(N4CCNCC4)nc3n(Cc3cccs3)c2=O)cc1 | -34.1% (inactive) | –
CCOc1cc(/C=C2\N=C(C)OC2=O)cc(Br)c1OCC(=O)OC | -28.7% (inactive) | –
C=C(C)[C@@H]1CC=C(C(=O)O)CC1 | -12.9% (inactive) | –
O=C1c2ccccc2NC(c2ccc(Cl)cc2Cl)N1O (centres undefined) | – | 5.62 µM (active)
Cc1ccc(S(=O)(=O)N[C@H]2COC(=O)[C@H](C)COC(=O)[C@H](C)NC(=O)C/C=C\[C@H]2C)cc1 | 16.6% [at 11.4 µM] (inactive) | –
CCCn1c2c(c(O)c(C(=O)NCc3ccccc3)c1=O)CCCC2 | – | 17.8 µM (active)
CC(=O)N1CCN(c2nc(C)nc3sc4c(c23)CCC(C)C4)CC1 (centres undefined) | – | 4.47 µM (active)
CCOC(=O)C1=C(O)/C(=C/c2cc(OC)c(OC)c(OC)c2)N=C1C | -19.3% (inactive) | –
CSc1c(-c2ccccc2)nc2ccc(Cl)cc2c1C(=O)O | -17.1% (inactive) | –
O=C(NNC(=O)c1ccncc1)c1ccncc1 | 6.77% [at 11.4 µM] (inactive) | –
Cc1cnc(CNc2nc(-c3ccccc3C)nc3ccccc23)cn1 | -36.4% (inactive) | –
Cc1ccc(S(=O)(=O)NCCC(=O)NCc2ccccc2)cc1 | – | 20 µM (active)
CCSc1nnc(NC(=O)C(C(F)(F)F)C(F)(F)F)s1 | – | 20 µM (active)
CC(=O)[C@@]1(O)Cc2c(O)c3c(c(O)c2[C@H](O[C@H]2C[C@H](N)[C@H](O)[C@H](C)O2)C1)C(=O)c1ccccc1C3=O | -27.6% (inactive) | –
Cc1ccc(NC(=O)c2ccccc2C(=O)O)cc1C | -34.4% [at 11.4 µM] (inactive) | –
Cc1ccc(C)c(C(=O)CN2C(=O)c3ccccc3S2(=O)=O)c1 | -41.5% (inactive) | –

Structure (SMILES) | activity, negative = inhibition | AC50
CC(=O)O[C@]12CC[N@+]3(C)CCCC[C@@H]3[C-]1Nc1ccccc12 | 34.8% [at 11.4 µM] (inactive) | –
COCc1c(C(N)=O)nnn1-c1nonc1N | -13.1% (inactive) | –
CCOC(=O)C1=C(O)C(=O)N(Cc2ccccc2)C1 | – | 15.8 µM (active)
c1ccc2c(N3CCOCC3)nc(-c3ccoc3)nc2c1 | -11.5% (inactive) | –
Cc1ccc(-n2c(C)cc(C(=S)N3CCOCC3)c2C)cc1C | – | 0.891 µM (active)
c1csc(CNc2nc(-c3ccc4c(c3)OCO4)nc3ccccc23)c1 | – | 3.16 µM (active)
Cn1cccc1C(=O)N1CCC2(CCN(Cc3nccs3)CC2)CC1 | -0.0178% (inactive) | –
Brc1ccc(-c2nnc(-c3cccc(Br)c3)o2)cc1 | -11.7% (inactive) | –
CSc1n[nH]c(-c2sccc2OCc2ccc(C)cc2)n1 | – | 1.12 µM (active)
COc1ccc(Oc2ncc3nc(-c4cc(F)cc(F)c4)c(=O)n(C)c3n2)cc1 | 0.472% (inactive) | –
O=C(O)c1cc2ccccc2c(S(=O)(=O)O)c1O | 23.2% [at 11.4 µM] (inactive) | –
O=C(COc1ccc(Cl)cc1)NCCC1=CCCCC1 | – | 3.98 µM (active)
O=C(O)c1ccccc1N[C@H](c1ccccc1)c1ccc2cccnc2c1O | – | 3.98 µM (active)
CC(C)N1CCN(c2ccncc2S(=O)(=O)N2CCCCC2)CC1 | -23.9% [at 11.4 µM] (inactive) | –
CCCS(=O)(=O)N1CCCC(C(=O)NCCCN2CCN(c3ccc(F)cc3)CC2)C1 (centres undefined) | -29.7% (inactive) | –
Cc1cc(-c2n[nH]c(=S)o2)c(C)n1-c1ccccc1 | -95.6% (inactive) | –
O=C(N/N=C/C=C/c1ccccc1)c1cc2c(ccc3ccccc32)o1 | 28.5% (inactive) | –
Cc1cc(Br)ccc1NCc1ccccn1 | – | 0.251 µM (active)
CCOC(=O)CCCN | 31.2% [at 11.4 µM] (inactive) | –
COc1cccc2c1C(=O)c1c(O)c3c(c(O)c1C2=O)C[C@@](O)(C(=O)CO)C[C@H]3O[C@H]1C[C@@H](N)[C@H](O)[C@@H](C)O1.[W] | 9.1% [at 11.4 µM] (inactive) | –
CC[C@@H]1OC(=O)[C@H](C)[C@H](O[C@@H]2C[C@](C)(OC)[C@H](O)[C@H](C)O2)[C@H](C)[C@H](O[C@@H]2O[C@@H](C)C[C@@H](N(C)C)[C@@H]2O)[C@](C)(O)C[C@H](C)[C@@H]2N[C@H](COCCOC)O[C@H]([C@@H]2C)[C@]1(C)O | 17.8% [at 25.6 µM] (inactive) | –
O=C(Oc1ccccc1)N1CCC[C@@]2(CCN(c3ncccn3)C2)C1 | – | 2.51 µM (active)
Cn1c(=O)c2[nH]c(/N=N\N3CCN(CCO)CC3)nc2n(C)c1=O | 7.88% [at 11.4 µM] (inactive) | –
CCN(CC)c1ccc2cc(C(C)=O)c(=O)oc2c1 | – | 1.58 µM (active)

Structure (SMILES) | activity, negative = inhibition | AC50
C=CCN(CC=C)C(=S)Nc1ccccc1 | -48.7% (inactive) | –
CCOC(=O)c1cnn(-c2ccccc2)c1-n1cccc1C(=O)C(=O)Nc1ccccc1C(F)(F)F | – | 7.94 µM (active)
CC(=O)[C@H]([C@@H](c1ccccc1)N1CCOCC1)N1CCOCC1 | 7.37% [at 11.4 µM] (inactive) | –
CC(C)c1ccc(C(=O)CC2(O)C(=O)N(CN3CCOCC3)c3ccccc32)cc1 (centres undefined) | – | 2.24 µM (active)
COCc1nnc(NC(=O)c2ccc(S(=O)(=O)N3CCCCCC3)cc2)o1 | -18.3% (inactive) | –
Cc1cccc(CNc2cc(-c3cccc(C#N)c3)ncn2)c1 | – | 6.31 µM (active)
CCOc1ccc(NC2=NCC(=O)N2Cc2cccs2)cc1 | – | 11.2 µM (active)
COc1ccc(C(C(=O)NC2CCCC2)N(Cc2ccc(F)cc2)C(=O)c2ccn[nH]2)cc1OC (centres undefined) | – | 10 µM (active)
COCc1nc2c([nH]1)c(=O)n(C)c(=O)n2CC(C)C | -17% (inactive) | –
COc1ccccc1C(=O)NC(=S)N1CCCc2ccccc21 | – | 2 µM (active)
Cc1nc2cnc(N(C)C)nc2n(CCC#N)c1=O | 16.4% (inactive) | –
CCOC(=O)c1c(NC(=O)Nc2ccccc2)sc(C)c1C | – | 5.01 µM (active)
COc1ccc(C(=O)NN)cc1COc1ccc(Br)cc1 | – | 0.251 µM (active)
COc1ccc2cc3cc(C(=O)NCc4ccc5c(c4)OCO5)oc3nc2c1 | – | 10 µM (active)
O=CN[C@@H](Cc1cnc[nH]1)C(=O)O | 6.59% [at 11.4 µM] (inactive) | –
O=C(c1ccccc1Nc1ccc(SC(F)F)cc1)N1CCCCC1 | – | 0.891 µM (active)
COc1ccc(NC(=O)N2CC3(CCN(S(C)(=O)=O)CC3)C2)cc1 | -23% (inactive) | –
Cc1ccccc1-c1nc(N2CCNCC2)c2ccccc2n1 | -21.6% (inactive) | –
Cc1nc2cnc(N3CCN(C)CC3)nc2n(Cc2ccc(F)cc2)c1=O | -36% (inactive) | –
CCCC[C@@H]1C[C@H]1C(NC(=O)c1ccco1)c1ccc(C(=O)OC)cc1 (some centres undefined) | – | 1 µM (active)
CO[C@H]1COC(=O)C/C=C\[C@@H](C)COC(=O)[C@H]2CCCN2C(=O)C/C=C\[C@H]1C | -21.9% [at 11.4 µM] (inactive) | –
O=C(Cn1c(C(F)(F)F)nc2ccccc21)c1ccc(F)cc1 | – | 1.58 µM (active)
CC(C)(N=NC(C)(C)C(=N)N)C(=N)N | 41.9% [at 11.4 µM] (inactive) | –
O=C(O)c1ccccc1/C=N\N=C1c2ccccc2-c2ccccc21 | 2.09% [at 11.4 µM] (inactive) | –

Structure (SMILES) | activity, negative = inhibition | AC50
CN(C)Cc1ccccc1-c1nc(N(C)Cc2ccco2)c2ccccc2n1 | -26.2% (inactive) | –
CC(C)NC[C@@H](O)COc1ccccc1-n1cccc1 | -27.9% (inactive) | –
COc1ccc(NC(=O)CSc2nnc(C3CC3)n2-c2ccccc2)cc1 | – | 20 µM (active)
CCOC(=O)c1cc(-c2ccccc2)sc1NC(=O)c1ccc(OC)cc1 | – | 7.94 µM (active)
COc1ccc(CNC(=O)C2CC(c3ccc(OC)cc3)=NO2)cc1 (centres undefined) | -2.25% (inactive) | –
COc1ccc(NC(=O)CN2CCN(CC(=O)Nc3ccccc3Cl)CC2)cc1 | – | 1.41 µM (active)
C/C(=N\NC(=O)c1ccc(Cl)cc1)c1cccc(NC(=O)C(C)C)c1 | – | 17.8 µM (active)
O=C(NCCCN1CCN(Cc2ccccc2)CC1)C1CCN(S(=O)(=O)N2CCCC2)CC1 | -10.4% (inactive) | –
Cc1ccccc1-c1nc(N(C)C)c2ccccc2n1 | – | 20 µM (active)
Cc1nc(NC(=O)c2ccccc2)sc1-c1csc(Nc2ccc(Cl)cc2Cl)n1 | – | 0.355 µM (active)
CC(C)=CCC1=C(OCC(=O)O)C(=O)c2ccccc2C1=O | – | 1.26 µM (active)
Cn1c(OCc2ccc3c(c2)OCO3)nc2c1c(=O)n(Cc1ccc(Cl)c(Cl)c1)c(=O)n2C | – | 10 µM (active)
CCC(CC)C(=O)Nc1c2cnn(-c3ccccc3)c2nc(=O)n1-c1ccccc1 | -20% (inactive) | –
NC[C@H]1O[C@H](n2cnc3c(N)ncnc32)C[C@@H]1O | 7.59% [at 11.4 µM] (inactive) | –
COc1ncc2ncc(=O)n(C3CC3)c2n1 | -16.9% (inactive) | –
O=C(O)c1cc(=O)c2ccc(Cl)cc2[nH]1 | 14.6% (inactive) | –
CC(C)=CCC/C(C)=C/CO/N=C1/C[C@@H](O)[C@@H](O)[C@@H]2[C@H]3C(=O)N(c4ccc(F)cc4F)C(=O)[C@@H]3CC[C@@H]12 | -9.14% [at 11.4 µM] (inactive) | –
CC(=O)Nc1nnc(S(N)(=O)=O)s1 | 2.11% [at 25.6 µM] (inactive) | –
COc1cccc(NC(=O)c2cc(-c3cccnc3)nc3c(Cl)cccc23)c1 | – | 6.31 µM (active)
CCN(c1ccccc1)S(=O)(=O)c1ccc(NC(=S)NC(=O)c2cccs2)cc1 | – | 3.98 µM (active)
CC(=O)N1CCC2(CC1)CN(c1ccncc1)C2 | 30.5% (inactive) | –
C#CCCCO/N=C1/C[C@@H](O)[C@@H](O)[C@@H]2[C@@H]3C(=O)N(CCC(=O)OCC)C(=O)[C@H]3CC[C@H]12 | 2.13% [at 11.4 µM] (inactive) | –
